# Results published in PubChem BioAssay (EPA / NIEHS).
# Results filed as inconclusive are left out. The source holds several records for some structures; these can differ, active in one and inactive in another. Calls of active or inactive are those of the source. The calls were made as follows, unless noted: active = hit-call score of the fitted dose curve at least 0.9, where 1 is the maximum; inconclusive = response in the unintended direction; inactive = score below 0.9.
# What was measured:
# [1] = biological target: mouse Estrogen Receptor alpha (Era), Esr1 (gene 13982) (UniProt P19785); experiment: NVS_NR_mERa: NovaScreen (NVS) Nuclear Receptor Binding Assay for mouse Estrogen Receptor alpha (Era) (AID 2283378);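 also: hit means loss of bound radioligand signal relative to DMSO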
# Summary of the method: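 Filter scintillation counts of bound radioligand, measured 18 h post-dose, gave the readout; decreased signal relative to DMSO controls indicated displacement from mouse Era. Primary screen ran in duplicate at 25 uM; active chemicals were retested across concentrations.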
# [2] = biological target: Estrogen receptor beta (Homo sapiens) (UniProt Q92731); experiment: OT_ER_ERbERb_1440: Odyssey Thera (OT) 24-hour HEK293T Protein-Complementation Assay for Estrogen Receptor-beta/-beta Homodimer (AID 2283380);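 also: scored as signal increase over DMSO baseline for both agonists and antagonists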
# Summary of the method: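 HEK293T cells stably expressing ER beta LBD (aa 310-547) homodimer fragment-complementation reporter, dosed 24 h. Cells formaldehyde-fixed, Draq5-stained; gain in nuclear (agonist) or nuclear plus cytoplasmic (antagonist) fluorescence versus DMSO read by laser scanning cytometry.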
# [3] = biological target: Estrogen receptor (Homo sapiens) (UniProt P03372); experiment: OT_ERa_GFPERaERE_0480: Odyssey Thera (OT) 8-hour HeLa Transcription Induction Assay for Estrogen Receptor (AID 2283381; active = hit-call score of the fitted dose curve at least 0.9, where 1 is the maximum; inactive = score below 0.9)
# Summary of the method: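 Fluorescent reporter signal, imaged by microscopy and scored with image-analysis algorithms, was taken 8 h after chemical dosing of HeLa cells; activity was fitted upward relative to DMSO.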
# [4] = biological target: Estrogen receptor (Homo sapiens) (UniProt P03372); experiment: OT_ERa_GFPERaERE_0120: Odyssey Thera (OT) 2-hour HeLa Transcription Induction Assay for Estrogen Receptor (AID 2283382)
# Summary of the method: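 HeLa, 384-well, 2 h chemical exposure; GFP reporter induction (ERE), fluorescence microscopy; high content image analysis; positive fitting direction vs DMSO.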
# [5] = biological target: Bile acid receptor (Homo sapiens) (UniProt Q96RI1); experiment: OT_FXR_FXRSRC1_0480: Odyssey Thera (OT) 8-hour HEK293T Protein-Complementation Assay for Farnesoid X receptor/SRC-1 Co-activator (AID 2283383)
# Summary of the method: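 Human kidney HEK293T cells carried FXR/SRC-1 fragment-complementation constructs. Compounds were added and incubated 8 h. Reporter reassembly upon receptor–co-activator interaction was then quantified by fluorescence, with curves fitted in the positive direction relative to DMSO.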
# [6] = biological target: Bile acid receptor (Homo sapiens) (UniProt Q96RI1); experiment: OT_FXR_FXRSRC1_1440: Odyssey Thera (OT) 24-hour HEK293T Protein-Complementation Assay for Farnesoid X receptor/SRC-1 Co-activator (AID 2283384)
# Summary of the method: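 Compounds are applied to human kidney HEK293T cells expressing bait and prey fused to reporter protein fragments; after 24 h, reconstituted reporter fluorescence is measured. Activity is fitted as signal gain over DMSO.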
# [7] = biological target: Retinoic acid receptor RXR-alpha (Homo sapiens) (UniProt P19793); experiment: OT_NURR1_NURR1RXRa_0480: Odyssey Thera (OT) 8-hour HEK293T Protein Complementation Assay for Nurr1/retinoid X receptor (RXR) (AID 2283385)
# Summary of the method: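 8 h compound exposure, HEK293T; Nurr1/RXRα fragment complementation; fluorescence intensity; positive fitting direction vs DMSO baseline.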
# [8] = biological target: Retinoic acid receptor RXR-alpha (Homo sapiens) (UniProt P19793); experiment: OT_NURR1_NURR1RXRa_1440: Odyssey Thera (OT) 24-hour HEK293T Protein Complementation Assay for Nurr1/retinoid X receptor (RXR) (AID 2283386)
# Summary of the method: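 Interaction of Nurr1 with RXRα brings fused reporter fragments together in human HEK293T cells, restoring a functional reporter. Fluorescence intensity is measured 24 h after chemical treatment, and values are analysed in the positive direction against DMSO.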
# [9] = biological target: Peroxisome proliferator-activated receptor gamma (Homo sapiens) (UniProt P37231); experiment: OT_PPARg_PPARgSRC1_0480: Odyssey Thera (OT) 8-hour Protein-Complementation Assay for Peroxisome Proliferator-activated Receptor Gamma / SRC-1 Co-activator (AID 2283387);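 also: nuclear to cytoplasmic split Venus YFP fluorescence ratio reporting PPARg SRC-1 interaction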
# Summary of the method: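 Protein-fragment complementation in HEK293T: Venus YFP halves (residues 1-158, 159-239, mutated to IFP1/IFP2) fused to PPARg/SRC-1. 8 h exposure; N/C ratio at 488 nm; DMSO negative control.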
# [10] = biological target: Peroxisome proliferator-activated receptor gamma (Homo sapiens) (UniProt P37231); experiment: OT_PPARg_PPARgSRC1_1440: Odyssey Thera (OT) 24-hour Protein-Complementation Assay for Peroxisome Proliferator-activated Receptor Gamma/ SRC-1 Co-activator (AID 2283388);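 also: nuclear to cytoplasmic ratio of reconstituted Venus YFP fluorescence in fixed imaged cells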
# Summary of the method: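 Readout: nuclear-to-cytoplasmic 488 nm fluorescence ratio, ≥350 cells per image, 8 images per well, after 24 h compound exposure of HEK293T expressing PPARg/SRC-1 split-YFP fusions. Activity fitted in positive direction against DMSO.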
# [11] = CEETOX_H295R_11DCORT: CeeTox H295R High-throughput Steroidogenesis Assay for 11-Deoxycortisol (11DCORT) (AID 2283432; active = hit-call score of the fitted dose curve at least 0.9, where 1 is the maximum; inactive = score below 0.9;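 as to AC50: 11-deoxycortisol secreted into the medium measured by LC-MS/MS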); details: actives raise or lower the signal
# Summary of the method: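 Adrenal carcinoma line H295R, run per OECD 456 with minor changes, was forskolin-stimulated (10 uM, 48 h) before a 48 h chemical exposure at 0.1% DMSO. Secreted 11-deoxycortisol was quantified by HPLC-MS/MS.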
# [12] = CEETOX_H295R_OHPREG: CeeTox H295R High-throughput Steroidogenesis Assay for OH-Pregnenolone (OHPREG) (AID 2283434; active = hit-call score of the fitted dose curve at least 0.9, where 1 is the maximum; inactive = score below 0.9); details: actives raise or lower the signal
# Summary of the method: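 H295R cells pre-stimulated 48 h with 10 uM forskolin, then exposed 48 h to chemical in 0.1% DMSO. 17alpha-hydroxypregnenolone in medium quantified by MTBE extraction and HPLC-MS/MS; bidirectional fit versus DMSO, viability checked by MTT.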
# [13] = CEETOX_H295R_OHPROG: CeeTox H295R High-throughput Steroidogenesis Assay for OH-Progesterone (OHPROG) (AID 2283435; active = hit-call score of the fitted dose curve at least 0.9, where 1 is the maximum; inactive = score below 0.9;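 as to AC50: human adrenal H295R cells primed 48 h with 10 µM forskolin; 17alpha-hydroxyprogesterone secreted into medium measured by HPLC-MS/MS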); details: actives raise or lower the signal
# Summary of the method: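 H295R, 10 uM forskolin prestim 48 h; cmpd in 0.1% DMSO 48 h; medium MTBE-extracted, HPLC-MS/MS for OH-progesterone; 7-pt std curve; bidirectional fit vs DMSO; MTT viability, chemicals diluted until viability >/=70%.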
# [14] = CEETOX_H295R_CORTIC: CeeTox H295R High-throughput Steroidogenesis Assay for Corticosterone (CORTIC) (AID 2283437; active = hit-call score of the fitted dose curve at least 0.9, where 1 is the maximum; inactive = score below 0.9;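 also: corticosterone secreted into medium quantified by mass spectrometry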;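 as to AC50: human H295R adrenal cells prestimulated with forskolin before chemical exposure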); details: actives raise or lower the signal
# Summary of the method: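 H295R adrenal cells prestimulated 48 hours with 10 uM forskolin, then exposed 48 hours to chemical in 0.1% DMSO. Corticosterone in medium measured by HPLC-MS/MS after MTBE extraction; MTT viability in the same wells; bidirectional fit versus DMSO.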
# [15] = biological target: Agonist Androgen Response Element (ARE), AR (gene 367) (UniProt P10275); experiment: OT_AR_ARELUC_AG_1440: Odyssey Thera (OT) 24-hour CHO-K1 Luciferase Assay for Agonist Androgen Response Element (ARE) (AID 2283379)
# Summary of the method: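 CHO-K1 cells carrying an ARE-driven luciferase reporter were exposed to compounds for 24 h. Luminescence was then read after adding a D-luciferin/ATP mix, and activity was scored as a gain in signal over DMSO vehicle.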
# [16] = CEETOX_H295R_ANDR: CeeTox H295R High-throughput Steroidogenesis Assay for Androstenedione (ANDR) (AID 2283436; active = hit-call score of the fitted dose curve at least 0.9, where 1 is the maximum; inactive = score below 0.9); details: actives raise or lower the signal
# Summary of the method: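 H295R cells, following OECD 456 with minor changes, exposed to chemicals for 48 h. Androstenedione in the medium was quantified by HPLC-MS/MS after MTBE extraction. Fitting was bidirectional versus DMSO; chemicals were diluted until MTT viability was ≥70%.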
# Chain of Bile acid receptor (Homo sapiens) (Q96RI1 whole entry, looked up, the tested form may be a part): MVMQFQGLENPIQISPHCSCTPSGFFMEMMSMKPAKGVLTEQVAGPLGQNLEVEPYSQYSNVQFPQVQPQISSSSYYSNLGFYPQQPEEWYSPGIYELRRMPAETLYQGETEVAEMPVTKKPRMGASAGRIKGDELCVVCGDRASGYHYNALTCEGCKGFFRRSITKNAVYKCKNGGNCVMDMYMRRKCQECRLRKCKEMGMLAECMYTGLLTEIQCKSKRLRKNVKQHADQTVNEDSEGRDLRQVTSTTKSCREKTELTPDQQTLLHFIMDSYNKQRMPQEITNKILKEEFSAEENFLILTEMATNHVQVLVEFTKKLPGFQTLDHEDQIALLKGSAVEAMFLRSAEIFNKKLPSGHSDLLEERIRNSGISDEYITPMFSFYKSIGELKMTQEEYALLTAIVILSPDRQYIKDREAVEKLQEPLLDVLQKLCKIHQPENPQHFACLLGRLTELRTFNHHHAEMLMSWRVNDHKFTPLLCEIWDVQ
# Chain of Estrogen receptor beta (Homo sapiens) (Q92731 whole entry, looked up, the tested form may be a part): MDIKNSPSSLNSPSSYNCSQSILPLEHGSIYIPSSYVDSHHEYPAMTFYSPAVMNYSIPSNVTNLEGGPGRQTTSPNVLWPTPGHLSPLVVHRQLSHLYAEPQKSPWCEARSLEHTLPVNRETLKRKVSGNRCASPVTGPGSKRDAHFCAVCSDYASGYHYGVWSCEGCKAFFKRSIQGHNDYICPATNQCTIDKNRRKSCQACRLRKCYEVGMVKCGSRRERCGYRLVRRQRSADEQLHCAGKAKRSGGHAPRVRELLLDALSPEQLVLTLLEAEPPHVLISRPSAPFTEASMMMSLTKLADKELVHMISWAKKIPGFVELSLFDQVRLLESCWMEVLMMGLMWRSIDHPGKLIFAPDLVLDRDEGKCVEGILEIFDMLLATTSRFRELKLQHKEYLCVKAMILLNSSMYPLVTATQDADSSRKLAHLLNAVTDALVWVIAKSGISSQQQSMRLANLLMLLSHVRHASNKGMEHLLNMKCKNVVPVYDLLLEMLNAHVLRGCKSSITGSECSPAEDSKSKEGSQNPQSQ
# Chain of Retinoic acid receptor RXR-alpha (Homo sapiens) (P19793 whole entry, looked up, the tested form may be a part): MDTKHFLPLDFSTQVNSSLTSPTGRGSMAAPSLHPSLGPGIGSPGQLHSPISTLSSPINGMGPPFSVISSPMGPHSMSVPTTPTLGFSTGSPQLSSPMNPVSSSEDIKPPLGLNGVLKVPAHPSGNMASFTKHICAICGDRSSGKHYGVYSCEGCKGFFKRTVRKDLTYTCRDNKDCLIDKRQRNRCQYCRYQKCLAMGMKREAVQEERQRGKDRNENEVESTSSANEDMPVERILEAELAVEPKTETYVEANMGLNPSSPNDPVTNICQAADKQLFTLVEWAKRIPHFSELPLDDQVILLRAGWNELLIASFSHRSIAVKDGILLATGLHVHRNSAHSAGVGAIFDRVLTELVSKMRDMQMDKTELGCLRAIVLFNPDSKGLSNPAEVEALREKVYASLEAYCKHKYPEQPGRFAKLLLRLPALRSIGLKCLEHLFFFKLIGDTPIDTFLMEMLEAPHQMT
# Chain of Peroxisome proliferator-activated receptor gamma (Homo sapiens) (P37231 whole entry, looked up, the tested form may be a part): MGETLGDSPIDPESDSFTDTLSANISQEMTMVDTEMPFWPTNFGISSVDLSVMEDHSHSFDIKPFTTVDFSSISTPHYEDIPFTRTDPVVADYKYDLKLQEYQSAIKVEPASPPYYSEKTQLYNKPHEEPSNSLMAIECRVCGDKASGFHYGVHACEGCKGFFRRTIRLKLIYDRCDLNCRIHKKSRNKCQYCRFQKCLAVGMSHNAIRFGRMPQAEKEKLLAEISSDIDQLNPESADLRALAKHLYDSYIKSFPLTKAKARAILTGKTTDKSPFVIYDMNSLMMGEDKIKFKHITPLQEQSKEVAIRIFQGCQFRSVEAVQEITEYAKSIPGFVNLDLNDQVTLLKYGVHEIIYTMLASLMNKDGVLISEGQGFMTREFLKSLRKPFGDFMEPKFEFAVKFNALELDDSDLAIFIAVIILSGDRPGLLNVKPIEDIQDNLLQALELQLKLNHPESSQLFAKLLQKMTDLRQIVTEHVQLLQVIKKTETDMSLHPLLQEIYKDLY
# Chain of Estrogen receptor (Homo sapiens) (P03372 whole entry, looked up): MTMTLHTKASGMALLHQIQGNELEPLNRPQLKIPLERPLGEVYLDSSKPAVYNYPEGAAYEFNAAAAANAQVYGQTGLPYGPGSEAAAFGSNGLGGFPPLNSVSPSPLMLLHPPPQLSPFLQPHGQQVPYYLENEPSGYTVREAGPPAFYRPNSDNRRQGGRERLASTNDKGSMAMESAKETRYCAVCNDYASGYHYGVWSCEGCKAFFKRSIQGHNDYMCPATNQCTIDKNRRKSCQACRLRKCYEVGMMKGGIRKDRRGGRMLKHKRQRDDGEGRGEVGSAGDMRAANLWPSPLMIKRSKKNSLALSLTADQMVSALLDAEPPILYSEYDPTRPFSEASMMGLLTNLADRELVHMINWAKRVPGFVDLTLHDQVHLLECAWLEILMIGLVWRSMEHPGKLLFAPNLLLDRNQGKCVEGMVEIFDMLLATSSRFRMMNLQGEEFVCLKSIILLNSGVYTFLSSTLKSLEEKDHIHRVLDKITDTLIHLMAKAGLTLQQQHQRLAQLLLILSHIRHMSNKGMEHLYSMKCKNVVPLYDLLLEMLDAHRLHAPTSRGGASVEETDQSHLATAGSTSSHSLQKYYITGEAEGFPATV
# Chain of Agonist Androgen Response Element (ARE), AR (gene 367) (P10275 whole entry, looked up): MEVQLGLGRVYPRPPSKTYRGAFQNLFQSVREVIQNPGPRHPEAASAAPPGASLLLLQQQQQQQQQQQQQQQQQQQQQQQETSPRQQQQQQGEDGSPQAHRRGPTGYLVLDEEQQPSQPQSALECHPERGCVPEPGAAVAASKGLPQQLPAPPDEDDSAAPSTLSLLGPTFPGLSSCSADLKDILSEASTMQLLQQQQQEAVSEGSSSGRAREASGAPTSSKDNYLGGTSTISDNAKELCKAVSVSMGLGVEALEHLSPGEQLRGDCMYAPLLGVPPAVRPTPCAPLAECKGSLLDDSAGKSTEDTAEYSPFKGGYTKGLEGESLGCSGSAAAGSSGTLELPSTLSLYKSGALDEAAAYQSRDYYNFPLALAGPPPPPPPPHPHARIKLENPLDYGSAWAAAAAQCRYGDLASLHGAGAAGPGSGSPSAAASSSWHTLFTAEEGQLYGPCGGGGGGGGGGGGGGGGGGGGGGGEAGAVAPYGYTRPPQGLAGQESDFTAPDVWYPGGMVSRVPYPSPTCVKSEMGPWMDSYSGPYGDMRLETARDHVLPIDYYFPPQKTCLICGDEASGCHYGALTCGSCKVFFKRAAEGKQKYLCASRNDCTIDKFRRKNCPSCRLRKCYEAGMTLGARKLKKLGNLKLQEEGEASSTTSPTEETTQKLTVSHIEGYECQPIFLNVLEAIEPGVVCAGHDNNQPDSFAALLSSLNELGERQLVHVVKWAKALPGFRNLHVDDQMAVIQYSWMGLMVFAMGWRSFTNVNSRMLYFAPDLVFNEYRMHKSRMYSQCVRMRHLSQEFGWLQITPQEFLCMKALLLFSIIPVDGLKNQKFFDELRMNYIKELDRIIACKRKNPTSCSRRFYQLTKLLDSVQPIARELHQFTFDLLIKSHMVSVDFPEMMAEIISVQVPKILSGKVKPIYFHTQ
# Chain of mouse Estrogen Receptor alpha (Era), Esr1 (gene 13982) (P19785 whole entry, looked up): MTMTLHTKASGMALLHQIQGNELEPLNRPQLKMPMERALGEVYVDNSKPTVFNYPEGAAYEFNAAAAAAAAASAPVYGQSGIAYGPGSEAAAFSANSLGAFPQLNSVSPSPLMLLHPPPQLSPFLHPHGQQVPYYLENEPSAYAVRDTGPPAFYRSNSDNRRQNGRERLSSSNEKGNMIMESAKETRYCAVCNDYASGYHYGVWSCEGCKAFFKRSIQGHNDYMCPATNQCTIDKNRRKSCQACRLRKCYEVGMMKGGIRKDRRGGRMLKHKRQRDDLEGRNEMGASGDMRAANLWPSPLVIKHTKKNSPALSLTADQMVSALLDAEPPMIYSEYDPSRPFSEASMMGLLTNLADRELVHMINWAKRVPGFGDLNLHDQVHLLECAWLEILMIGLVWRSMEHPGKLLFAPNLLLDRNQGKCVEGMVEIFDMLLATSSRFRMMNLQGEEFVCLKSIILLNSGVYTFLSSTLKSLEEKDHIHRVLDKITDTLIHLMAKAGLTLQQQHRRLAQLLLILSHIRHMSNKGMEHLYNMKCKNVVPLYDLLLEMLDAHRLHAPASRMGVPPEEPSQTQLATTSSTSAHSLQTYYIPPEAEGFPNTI
structure (smiles),measurement,setting,value
C[C@]12C[C@H](O)[C@H]3[C@@H](CCC4=CC(=O)CC[C@@]43C)[C@@H]1CC[C@@H]2C(=O)CO,outcome,[1],inactive
same,outcome,[2],inactive
same,outcome,[3],inactive
same,outcome,[4],inactive
same,AC50,[5],32.3 µM (active)
same,outcome,[5],inactive
same,AC50,[6],16.8 µM (active)
same,outcome,[6],inactive
same,outcome,[7],inactive
same,outcome,[8],inactive
same,outcome,[9],inactive
same,outcome,[10],inactive
same,AC50,[11],34.4 µM (active)
same,AC50,[12],16.1 µM (active)
same,AC50,[13],72.2 µM (active)
same,AC50,[14],1.04 µM (active)
O=C(Nc1ccc([N+](=O)[O-])cc1Cl)c1cc(Cl)ccc1O,outcome,[2],inactive
same,outcome,[3],inactive
same,outcome,[4],inactive
same,AC50,[5],5.91 µM (active)
same,AC50,[6],1.21 µM (active)
same,AC50,[7],1.19 µM (active)
same,outcome,[7],inactive
same,AC50,[8],1.45 µM (active)
same,outcome,[8],inactive
same,outcome,[9],inactive
same,outcome,[10],inactive
same,outcome,[11],inactive
same,outcome,[12],inactive
same,outcome,[13],inactive
same,outcome,[14],inactive
CC1(C)C(C=C(Cl)Cl)C1C(=O)OCc1cccc(Oc2ccccc2)c1 (configuration not stated),outcome,[15],inactive
same,outcome,[3],inactive
same,outcome,[4],inactive
same,outcome,[7],inactive
same,outcome,[8],inactive
same,AC50,[11],11.3 µM (active)
same,outcome,[12],inactive
same,AC50,[13],11.1 µM (active)
same,outcome,[16],inactive
same,outcome,[14],inactive
COC(=O)c1ccccc1C(=O)O,outcome,[2],inactive
same,outcome,[3],inactive
same,outcome,[4],inactive
same,outcome,[7],inactive
same,outcome,[8],inactive
same,outcome,[9],inactive
same,outcome,[10],inactive
CCOC(=O)C(C)Oc1ccc(Oc2cnc3cc(Cl)ccc3n2)cc1 (configuration not stated),outcome,[3],inactive
same,outcome,[4],inactive
same,AC50,[5],43 µM (active)
same,outcome,[6],inactive
same,outcome,[7],inactive
same,outcome,[8],inactive
same,outcome,[9],inactive
same,outcome,[10],inactive
same,outcome,[11],inactive
same,outcome,[12],inactive
same,outcome,[13],inactive
same,outcome,[14],inactive
CCOC(=O)NCCOc1ccc(Oc2ccccc2)cc1,outcome,[3],inactive
same,outcome,[4],inactive
same,AC50,[5],11.7 µM (active)
same,AC50,[6],12.1 µM (active)
same,AC50,[7],2.34 µM (active)
same,outcome,[7],inactive
same,AC50,[8],50 µM (active)
same,outcome,[8],inactive
same,outcome,[9],inactive
same,outcome,[10],inactive
CCCOC(=O)NCCCN(C)C,outcome,[7],inactive
same,outcome,[8],inactive
same,outcome,[9],inactive
same,outcome,[10],inactive
CCCCCCC(C)OC(=O)COc1nc(F)c(Cl)c(N)c1Cl (configuration not stated),AC50,[2],72.8 µM (active)
same,AC50,[7],79.2 µM (active)
same,outcome,[7],inactive
same,outcome,[8],inactive
CCCCCOC(=O)COc1cc(N2C(=O)C3=C(CCCC3)C2=O)c(F)cc1Cl,outcome,[2],inactive
same,outcome,[3],inactive
same,outcome,[4],inactive
same,outcome,[7],inactive
same,outcome,[8],inactive
same,outcome,[9],inactive
same,outcome,[10],inactive
same,outcome,[11],inactive
same,outcome,[12],inactive
same,outcome,[13],inactive
same,outcome,[14],inactive
COC(=O)CSc1cc(N=c2sc(=O)n3n2CCCC3)c(F)cc1Cl,outcome,[15],inactive
same,outcome,[2],inactive
same,outcome,[5],inactive
same,outcome,[7],inactive
same,outcome,[8],inactive
same,outcome,[9],inactive
same,outcome,[10],inactive
S=C([S-])NCCNC(=S)[S-].[Mn+2],outcome,[2],inactive
same,outcome,[7],inactive
same,AC50,[8],69.5 µM (active)
same,outcome,[8],inactive
same,outcome,[9],inactive
same,outcome,[10],inactive
same,outcome,[11],inactive
same,outcome,[12],inactive
same,outcome,[13],inactive
same,outcome,[14],inactive
CC(C)(C)[C@@H](O)[C@@H](Cc1ccc(Cl)cc1)n1cncn1,outcome,[2],inactive
same,outcome,[5],inactive
same,outcome,[6],inactive
same,outcome,[7],inactive
same,outcome,[9],inactive
same,outcome,[10],inactive
same,outcome,[11],inactive
same,outcome,[12],inactive
same,outcome,[13],inactive
same,outcome,[14],inactive
COCCO,outcome,[3],inactive
same,outcome,[4],inactive
same,outcome,[7],inactive
same,outcome,[8],inactive
same,outcome,[9],inactive
same,outcome,[10],inactive
